According to ChEMBL document CHEMBL1157539, “Thousands of chemical starting points for antimalarial lead identification” (Nature, 2010):

System: Plasmodium falciparum
Experiment: GSK_TCMDC: Inhibition of Plasmodium falciparum 3D7 in whole red blood cells, using parasite LDH activity as an index of growth. Test compounds present at 2uM
Format: functional

| SMILES | Inhibition |
| --- | --- |
| O=C(Nc1cccc(CN2CCCN(Cc3ccc(O)cc3)CC2)c1)c1ccc(Br)cc1.O=C(O)C(F)(F)F | 94% |
| COC(=O)COc1cc(C(=O)NCCCCN2CCC(c3ccc4c(c3OC)CCCC4)CC2)ccc1-c1ccc(Cl)cc1 | 97% |
| COc1ccc(CCN(C)CCOc2ccc(NC(=O)c3cccc4cc5ccccc5nc34)cc2)cc1OC | 100% |
| COc1cccc(CNC[C@@H](O)[C@H](Cc2ccccc2)NC(=O)c2cc(N3CCCC3=O)c3[nH]cc(C(C)C)c3c2)c1 | 96% |
| CC(C)=CCN1CCC(C(=O)Nc2ccc(-c3nc4ccccc4[nH]3)cc2)CC1 | 95% |
| CCCCCCN(CCCCCC)CC(O)c1cc(-c2ccc(Cl)cc2)nc2c(C)cc(C)cc12 (configuration not stated) | 98% |
| CC(C)CCN1CCCN(Cc2cccc(NC(=O)c3ccc(-c4ccccc4)cc3)c2)CC1.O=C(O)C(F)(F)F | 92% |
| COCCOc1cc(C)c(C2CCN(CCCCNC(=O)c3ccc(NC(=O)c4ccc(Cl)cc4)cc3)CC2)cc1C | 88% |
| COc1ccc2ncc(F)c(CCN3CC4CCCC4(CNCc4ccc5c(n4)NC(=O)CS5)C3)c2n1.Cl (configuration not stated) | 87% |
| O=C(Nc1nc(-c2cc(F)ccc2F)cs1)c1cncc(Br)c1 | 85% |
| Cl.FC(F)(F)c1ccccc1OCc1cc(-c2ccncc2)c(COc2ccccc2C(F)(F)F)cc1C1=CCNCC1 | 98% |
| CCCNC(=O)Nc1ccc(N(C)c2ccnc(NC3CC3)n2)cc1 | 100% |
| CCCC(CNCc1cccc(OC(F)(F)C(F)F)c1)CNc1cc(=O)c2ccccc2[nH]1 (configuration not stated) | 100% |
| N#Cc1cccc(NC(=O)Nc2cccc(-c3ccc(-c4nc5cc(C(F)(F)F)ccc5[nH]4)cc3)c2)c1 | 100% |
| CCOC(=O)N/N=C/[C@H](CCc1ccccc1)NC(=O)[C@H](CC(C)C)NC(=O)c1cc2cccc(OC)c2o1 | 84% |
| CC(C)(CN)c1nc(-c2ccc(Br)c(O)c2)c(-c2ccncc2)[nH]1.Cl | 96% |
| CC(C)(C)c1ccc2[nH]c(-c3ccc(C(=O)NC4CCN(Cc5ccccc5)CC4)s3)nc2c1 | 91% |
| O=C(Nc1ccc(Cl)cc1C(=O)Nc1cccc(F)c1)c1ccc([N+](=O)[O-])cc1 | 89% |
| CN(C)CCCNCc1ccc(-c2ccc(CNCCc3ccccc3)cc2)cc1.O=C(O)C(F)(F)F | 100% |
| COc1ccc2nccc([C@@H](O)CN3CCC(NC(=O)C(c4cc5ccccc5o4)N4CCC(Cc5ccccc5)CC4)CC3)c2c1 (some centres not stated) | 100% |
| CN1CCN(Cc2cc3cc(NC(=O)/C=C/c4cccc(Cl)c4)ccc3s2)CC1.Cl | 100% |
| CN1CCN(Cc2nc(-c3ccc4c(Nc5ccc(F)c(O)c5)ccnc4c3)cs2)CC1 | 100% |
| CN1CCCC(CN2CCN(Cc3cccc(-c4ccc(-c5nc6cc(F)ccc6[nH]5)cc4)c3)CC2)C1.O=C(O)C(F)(F)F (configuration not stated) | 100% |
| COc1cc(NC(=O)Nc2ccc(Br)cc2C(=O)Nc2ccc(Br)cc2)cc(OC)c1OC | 99% |
| O=C(Nc1cccc(CN2CCCN(Cc3ncc[nH]3)CC2)c1)c1ccc2ccccc2c1.O=C(O)C(F)(F)F | 100% |
| Cc1ccccc1Nc1cc(Nc2ccccc2C)c2ccccc2n1 | 96% |
| CC(C)N1CCN(CCCCNc2c3ccccc3nc3ccccc23)CC1.Cl | 100% |
